# What was measured:
# Assay in all cases: DAPPL (digital affinity profiling via proximity ligation, sequencing); 10 mM Tris-HCl pH 7.5, 50 mM NaCl, 1 mM DTT, 4% glycerol, room temperature, 30 min; GST-TFs on glutathione beads, 16-mer random dsDNA library, 0.1% formaldehyde crosslink after washing; high values mean tight binding
# Settings in all cases: protein: recombinant; tags: N-terminal GST; dsDNA, one strand shown
# ELK1 = target: T1, ELK1 (Homo sapiens, UniProt P19419 1-428)
# T1 sequence: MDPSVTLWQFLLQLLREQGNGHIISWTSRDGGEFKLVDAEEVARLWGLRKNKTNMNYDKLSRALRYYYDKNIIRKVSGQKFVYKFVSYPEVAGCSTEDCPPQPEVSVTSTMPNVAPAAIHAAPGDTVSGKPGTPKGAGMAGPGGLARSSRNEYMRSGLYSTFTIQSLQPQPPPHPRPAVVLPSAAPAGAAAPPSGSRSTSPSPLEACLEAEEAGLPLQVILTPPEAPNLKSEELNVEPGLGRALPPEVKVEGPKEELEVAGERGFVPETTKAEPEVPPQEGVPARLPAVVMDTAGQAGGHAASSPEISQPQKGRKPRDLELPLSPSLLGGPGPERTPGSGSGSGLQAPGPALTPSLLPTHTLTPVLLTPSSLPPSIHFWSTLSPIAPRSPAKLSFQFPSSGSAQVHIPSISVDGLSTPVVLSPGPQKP
# Outline: (§1)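 Yeast served to express human transcription factors as GST fusions, which were then captured on glutathione beads and labelled with DNA barcodes. Pooled with a tag-only sample, they were incubated with 200 nmole of a 16-mer random double-stranded DNA library for 30 min at room temperature in Tris/NaCl/DTT/glycerol buffer, washed, crosslinked with 0.1% formaldehyde, ligated by proximity, amplified by PCR and sequenced. Dividing each hexamer's read frequency for a factor by its frequency for the tag-only sample gives the binding signal.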
# GABPA = target: T2, GABPA (Homo sapiens, UniProt Q06546 1-454)
# T2 sequence: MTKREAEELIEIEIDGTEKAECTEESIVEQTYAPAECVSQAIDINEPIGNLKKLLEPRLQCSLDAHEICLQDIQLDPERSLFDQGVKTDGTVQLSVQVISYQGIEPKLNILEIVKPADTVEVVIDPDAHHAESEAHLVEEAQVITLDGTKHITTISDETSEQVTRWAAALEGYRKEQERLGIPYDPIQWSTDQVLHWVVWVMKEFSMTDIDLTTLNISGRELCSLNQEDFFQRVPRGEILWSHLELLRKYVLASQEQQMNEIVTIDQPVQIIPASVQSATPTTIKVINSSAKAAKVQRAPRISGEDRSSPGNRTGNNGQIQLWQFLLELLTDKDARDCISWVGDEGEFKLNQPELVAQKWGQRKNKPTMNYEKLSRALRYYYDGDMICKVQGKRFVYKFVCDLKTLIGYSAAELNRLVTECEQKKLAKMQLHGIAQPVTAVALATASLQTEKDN
# Outline: as §1
# ERG = target: T3, ERG (Homo sapiens, UniProt P11308 1-479)
# T3 sequence: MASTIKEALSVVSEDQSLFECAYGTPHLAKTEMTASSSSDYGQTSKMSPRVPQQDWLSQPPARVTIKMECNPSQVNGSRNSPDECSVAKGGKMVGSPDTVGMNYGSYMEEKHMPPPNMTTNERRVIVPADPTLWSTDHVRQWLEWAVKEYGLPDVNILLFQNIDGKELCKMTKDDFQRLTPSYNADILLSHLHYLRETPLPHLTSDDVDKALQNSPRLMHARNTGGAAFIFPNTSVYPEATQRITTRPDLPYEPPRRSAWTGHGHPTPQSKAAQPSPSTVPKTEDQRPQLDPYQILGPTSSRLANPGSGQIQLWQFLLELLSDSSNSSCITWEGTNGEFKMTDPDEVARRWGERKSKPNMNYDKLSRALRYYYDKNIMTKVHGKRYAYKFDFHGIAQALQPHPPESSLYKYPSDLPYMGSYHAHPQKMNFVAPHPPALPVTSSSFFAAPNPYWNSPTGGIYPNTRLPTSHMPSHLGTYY
# Outline: as §1
# ELF1 = ELF1 (Homo sapiens, UniProt P32519 1-619)
# Outline: as §1
# EHF = target: T4, EHF (Homo sapiens, UniProt Q9NZC4 1-300)
# T4 sequence: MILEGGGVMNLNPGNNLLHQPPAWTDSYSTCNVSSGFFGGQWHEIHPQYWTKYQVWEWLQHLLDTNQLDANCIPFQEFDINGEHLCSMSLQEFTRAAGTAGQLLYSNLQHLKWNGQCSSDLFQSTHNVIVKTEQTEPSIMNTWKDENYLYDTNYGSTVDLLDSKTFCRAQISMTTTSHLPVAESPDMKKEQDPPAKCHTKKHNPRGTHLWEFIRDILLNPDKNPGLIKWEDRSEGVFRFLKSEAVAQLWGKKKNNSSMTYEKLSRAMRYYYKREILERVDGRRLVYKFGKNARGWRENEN
# Outline: as §1
# SPIB = SPIB (Homo sapiens, UniProt Q01892 1-262)
# Outline: as §1
# FEV = target: T5, FEV (Homo sapiens, UniProt Q99581 1-238)
# T5 sequence: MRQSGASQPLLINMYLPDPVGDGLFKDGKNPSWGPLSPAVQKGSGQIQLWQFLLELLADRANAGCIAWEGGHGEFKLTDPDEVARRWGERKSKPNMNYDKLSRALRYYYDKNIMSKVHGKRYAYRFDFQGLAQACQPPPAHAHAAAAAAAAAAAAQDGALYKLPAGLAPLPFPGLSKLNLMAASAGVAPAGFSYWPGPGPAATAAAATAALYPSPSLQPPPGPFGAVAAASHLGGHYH
# Outline: as §1
# ETV5 = ETV5 (Homo sapiens, UniProt P41161 1-510)
# Outline: as §1
# ELF4 = ELF4 (Homo sapiens, UniProt Q99607 1-663)
# Outline: as §1
# ELK4 = target: T6, ELK4 (Homo sapiens, UniProt P28324-2 1-405)
# T6 sequence: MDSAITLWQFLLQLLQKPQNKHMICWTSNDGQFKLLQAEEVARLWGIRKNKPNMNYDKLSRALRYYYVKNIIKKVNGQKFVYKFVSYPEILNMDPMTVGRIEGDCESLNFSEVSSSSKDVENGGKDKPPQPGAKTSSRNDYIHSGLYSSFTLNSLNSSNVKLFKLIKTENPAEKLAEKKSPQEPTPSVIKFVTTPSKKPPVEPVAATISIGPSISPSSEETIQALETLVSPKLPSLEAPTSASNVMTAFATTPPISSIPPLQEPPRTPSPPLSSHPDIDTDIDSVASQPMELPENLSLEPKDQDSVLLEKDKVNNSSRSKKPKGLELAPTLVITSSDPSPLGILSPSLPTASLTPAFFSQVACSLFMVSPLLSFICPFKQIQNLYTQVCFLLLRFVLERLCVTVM
# Outline: as §1
# Sequence of SPIB (Q01892 whole entry): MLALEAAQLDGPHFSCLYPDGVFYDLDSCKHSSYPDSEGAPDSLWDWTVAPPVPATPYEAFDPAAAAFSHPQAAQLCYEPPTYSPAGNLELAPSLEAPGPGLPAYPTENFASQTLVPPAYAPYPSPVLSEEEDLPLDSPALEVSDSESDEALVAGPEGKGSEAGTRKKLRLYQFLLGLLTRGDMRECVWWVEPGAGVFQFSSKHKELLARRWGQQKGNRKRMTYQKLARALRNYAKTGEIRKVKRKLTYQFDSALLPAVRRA
# Sequence of ELF4 (Q99607 whole entry): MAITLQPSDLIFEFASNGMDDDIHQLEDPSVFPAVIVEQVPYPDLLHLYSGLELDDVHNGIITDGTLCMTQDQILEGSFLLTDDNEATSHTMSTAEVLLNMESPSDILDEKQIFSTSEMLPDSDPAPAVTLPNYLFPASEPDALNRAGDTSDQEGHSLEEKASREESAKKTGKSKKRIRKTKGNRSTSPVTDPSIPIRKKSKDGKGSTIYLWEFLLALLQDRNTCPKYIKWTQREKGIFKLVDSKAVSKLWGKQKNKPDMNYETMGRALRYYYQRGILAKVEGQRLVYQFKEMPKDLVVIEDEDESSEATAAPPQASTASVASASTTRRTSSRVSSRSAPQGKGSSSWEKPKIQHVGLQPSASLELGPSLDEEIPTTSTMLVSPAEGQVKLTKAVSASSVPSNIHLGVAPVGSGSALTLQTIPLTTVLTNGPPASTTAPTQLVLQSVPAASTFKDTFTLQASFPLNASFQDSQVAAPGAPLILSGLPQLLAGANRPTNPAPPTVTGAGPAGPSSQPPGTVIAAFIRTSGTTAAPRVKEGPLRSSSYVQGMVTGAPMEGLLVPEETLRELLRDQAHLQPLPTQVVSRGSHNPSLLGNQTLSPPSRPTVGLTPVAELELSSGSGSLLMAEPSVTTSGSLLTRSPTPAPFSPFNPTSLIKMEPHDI
# Sequence of ETV5 (P41161 whole entry): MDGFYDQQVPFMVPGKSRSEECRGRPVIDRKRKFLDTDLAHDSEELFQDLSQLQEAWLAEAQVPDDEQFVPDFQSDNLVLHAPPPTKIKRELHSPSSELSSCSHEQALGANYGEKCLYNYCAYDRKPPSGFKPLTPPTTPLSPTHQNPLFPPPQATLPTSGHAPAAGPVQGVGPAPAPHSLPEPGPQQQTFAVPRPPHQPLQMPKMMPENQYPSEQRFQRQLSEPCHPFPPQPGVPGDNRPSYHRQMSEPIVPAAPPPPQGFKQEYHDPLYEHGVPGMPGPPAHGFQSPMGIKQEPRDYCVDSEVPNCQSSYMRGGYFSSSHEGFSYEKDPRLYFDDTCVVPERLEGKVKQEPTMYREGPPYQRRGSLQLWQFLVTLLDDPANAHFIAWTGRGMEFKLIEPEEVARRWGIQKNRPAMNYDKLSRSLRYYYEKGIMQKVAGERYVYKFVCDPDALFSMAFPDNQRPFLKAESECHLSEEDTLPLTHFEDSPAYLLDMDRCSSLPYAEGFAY
# Sequence of ELF1 (P32519 whole entry): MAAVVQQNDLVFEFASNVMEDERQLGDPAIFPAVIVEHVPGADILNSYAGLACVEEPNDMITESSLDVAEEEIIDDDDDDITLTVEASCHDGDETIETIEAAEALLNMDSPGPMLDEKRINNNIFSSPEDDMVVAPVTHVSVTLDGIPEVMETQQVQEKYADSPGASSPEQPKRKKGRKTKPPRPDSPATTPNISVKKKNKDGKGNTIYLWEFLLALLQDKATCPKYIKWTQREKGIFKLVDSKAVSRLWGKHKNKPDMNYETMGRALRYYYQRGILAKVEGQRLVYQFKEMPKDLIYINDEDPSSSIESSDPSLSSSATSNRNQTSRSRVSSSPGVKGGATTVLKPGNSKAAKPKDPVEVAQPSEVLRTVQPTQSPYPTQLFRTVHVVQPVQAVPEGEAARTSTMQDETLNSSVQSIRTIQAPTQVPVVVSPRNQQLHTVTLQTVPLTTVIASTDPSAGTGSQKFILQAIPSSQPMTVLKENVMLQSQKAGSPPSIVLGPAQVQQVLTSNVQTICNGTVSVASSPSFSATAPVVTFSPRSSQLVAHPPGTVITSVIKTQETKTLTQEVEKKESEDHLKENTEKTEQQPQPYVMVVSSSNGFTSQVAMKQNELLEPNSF
sequence,measurement,setting,value
GTTGAC,binding signal,ELK1,"1.03 fold enrichment (6-mer frequency, TF over GST control)"
same,binding signal,GABPA,"1.19 fold enrichment (6-mer frequency, TF over GST control)"
same,binding signal,ERG,"1.22 fold enrichment (6-mer frequency, TF over GST control)"
same,binding signal,ELF1,"1.2 fold enrichment (6-mer frequency, TF over GST control)"
same,binding signal,EHF,"1.17 fold enrichment (6-mer frequency, TF over GST control)"
same,binding signal,SPIB,"1.22 fold enrichment (6-mer frequency, TF over GST control)"
same,binding signal,FEV,"1.18 fold enrichment (6-mer frequency, TF over GST control)"
same,binding signal,ETV5,"1.01 fold enrichment (6-mer frequency, TF over GST control)"
same,binding signal,ELF4,"1.15 fold enrichment (6-mer frequency, TF over GST control)"
same,binding signal,ELK4,"1.25 fold enrichment (6-mer frequency, TF over GST control)"

# Source: PMC7862700, “An all-to-all approach to the identification of sequence-specific readers for epigenetic DNA modifications on cytosine”
